The target in assay [1] is Lysosomal acid glucosylceramidase (Homo sapiens) (UniProt P04062). Put plainly: Glucocerebrosidase-p2 (AID 348; in the data active = potency below about 10 µM; note: potency is the fitted concentration of half-maximal effect). The note with it: purified GBA, blue fluorogenic substrate, 40 min. The gist of the method: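 Normal human glucocerebrosidase (0.2 nM) with blue fluorogenic substrate (80 uM final) in citrate/phosphate pH 5.9 with 10mM sodium taurocholate, 0.01% tween-20; 40 min RT, NaOH/glycine stop; fluorescence Ex 365/Em 440; AC50 from a titration from 0.6 nM upwards.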

Assay [2] in a line: AP1 Signaling Pathway (AID 357). Note: % is set by controls: 0 for no effect and ±100 for the full control effect. The note with it: ME-180 AP-1-bla reporter, EGF-induced, beta-lactamase ratio, 5 h; at 7.69 µM (top of the series) unless noted. The gist of the method: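 In this screen, ME-180 cells in Opti-MEM with 0.5% dialyzed FBS received EC50 EGF and compound titrations for 5 h. AP-1 reporter beta-lactamase was detected via CCF4 ratio, giving AC50 for positive and negative modulators.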

Assay [3] addresses Cytochrome P450 1A2 (Homo sapiens) (UniProt P05177). Description: p450-cyp1a2 (AID 410; calls by dose curve; note: potency is the fitted concentration of half-maximal effect). The note with it: recombinant CYP1A2, luciferin-ME demethylation, luminescence; series mostly up to 11.4 µM. In short, it runs like this: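 O-Demethylation of luciferin 6' methyl ether by human CYP1A2 is monitored as luciferase luminescence. Substrate sits at Km (100uM); enzyme is 20nM. Values are scaled to 57 uM furafylline as maximal inhibition.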

Assay [4] is described as follows: Stat Signaling Pathway (AID 446).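 Note: ME-180 cervical cancer cells given 40 pM IL-6 alongside compound; SIE-controlled beta-lactamase reporter measured as 460/530 nm FRET emission ratio; % is set by controls: 0 for no effect and ±100 for the full control effect.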 The note with it: ME-180 (cervical carcinoma) SIE beta-lactamase reporter, IL-6 stimulated, 5 h; at 7.69 µM (top of the series) unless noted. The gist of the method: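 FRET read-out (405 nm excitation, 460/530 nm emission) of a beta-lactamase reporter under a STAT-inducible element in ME-180 cervical carcinoma cells. Cells with compound receive 40 pM IL-6 for 5 h. Values are normalised to AC90 stimulation and AC90 JAK-inhibitor controls.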

The target of assay [5] is Glucocorticoid receptor (Homo sapiens) (UniProt P04150). Put plainly: GR-GFP Redistribution (AID 450;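 active = compounds whose dose series gives a full or clear partial fitted curve of increased nuclear translocation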; note: potency is the fitted concentration of half-maximal effect). The following applies: U2OS GR-GFP nuclear translocation, laser cytometry, 2 h.
The target is the same in assay [6]. Put plainly: GR-EFC Redistribution (AID 451; calls by dose curve; note: potency is the fitted concentration of half-maximal effect). The following applies: CHO-K1 GR-EFC translocation, beta-gal luminescence, 2 h. In short, it runs like this:
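Translocation of GR-ED fusion to nuclear EA restores b-gal, read by luminescence after 1 h room-temperature detection. Engineered CHO-K1 biosensor cells, 1,000/well, exposed 2 h at 37 C to titrations up to 46 uM final.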

Assay [7] concerns the target Mitogen-activated protein kinase 10 (Mus musculus) (UniProt Q61831). Put plainly: JNK3 AlphaScreen Assay (AID 530).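 Note: kinase came from lysate of stimulated human HepG2 cells; signal reports phosphorylation of biotinylated GST-cJun 1-79 at Ser73 with 10 µM ATP; % is set by controls: 0 for no effect and ±100 for the full control effect.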 The note with it: JNK3 lysate, c-Jun phosphorylation; series mostly up to 11.4 µM. The gist of the method:
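qHTS titrations with 15 min compound pre-incubation before adding ATP (10 uM final). Read-out: AlphaScreen of Ser73-phosphorylated biotin-GST-cJun using HepG2 lysate JNK3 activated by IL-1β and TNFα.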
(Alpha assays give light when donor and acceptor beads are brought close together.)

Assay [8] concerns the target 3',5'-cyclic-AMP phosphodiesterase 4B (Homo sapiens) (UniProt Q07343). Description: qHTS Assay for Inhibitors of PDE-IV (AID 607; active = well fitted activation curve with a large enough effect in the main read-out, with a control signal flat, not every such curve was filed as active; note: % of control where 0% means no effect). The following applies: HEK293 ACTOne CNG channel cells, membrane potential fluorescence; series mostly up to 22.9 µM. The gist of the method: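 Cell-based read-out of cAMP via a modified cyclic nucleotide-gated channel and membrane potential dye (535/590 nm) in HEK293 cells expressing PDE4 endogenously. Compounds tested up to 22.9 uM final; 100 uM RO 20-1724 reference.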

Assay [9] is described as follows: NFAT Signaling Pathway (AID 444).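 Note: carbachol stimulus at about its EC50 of 1 µM final; % is set by controls: 0 for no effect and ±100 for the full control effect.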 The following applies: Jurkat NFAT-bla M1, carbachol, beta-lactamase ratio, 5 h; at 7.69 µM (top of the series) unless noted. The gist of the method: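 Read-out: CCF4 FRET ratio (460 nm/530 nm) after 1 h RT dye loading, used for %activity and AC50 from titration series. Cells: Jurkat NFAT-β-lactamase/M1 line, treated with compound plus 1 uM carbachol for 5 h, 37 °C.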

The target of assay [10] is Cytochrome P450 2C19 (Homo sapiens) (UniProt P33261). Description: qHTS Assay for Inhibitors and Substrates of Cytochrome P450 2C19 (AID 899; active = well fitted curve in the direction sought with a large enough effect; an effect the other way counts as inactive or inconclusive; note: % is set by controls: 0 for no effect and ±100 for the full control effect; nearly all actives have a fitted effect of over 60% in size). The note with it: recombinant CYP2C19, luciferin-H EGE luminescence; series mostly up to 11.4 µM. The gist of the method: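 Luminescence readout of luciferin formed from 10uM Luciferin-H EGE (KM level) by 5 nM CYP2C19 in 50mM KPO4. 60 min NADPH-driven reaction at 37C after 10 min compound preincubation; data scaled to 57uM ketoconazole inhibition.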
(In general: In qHTS, concentration-response curves come from the screen itself.)

Assay [11] concerns the target Cytochrome P450 3A4 (Homo sapiens) (UniProt P08684). Description: qHTS Assay for Activators of Cytochrome P450 3A4 (AID 885; active = well fitted curve in the direction sought with a large enough effect; an effect the other way counts as inactive or inconclusive; note: nearly all actives have a fitted effect of over 65% in size). The following applies: recombinant CYP3A4, Luciferin-PPXE luminescence, 60 min; series mostly up to 11.4 µM. The gist of the method:
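Luminescent readout of luciferin formed from 25 uM Luciferin-PPXE (KM level) by 20 nM CYP3A4 in 200 mM KPO4, with 60 min NADPH-driven reaction at room temperature after 10 min compound exposure. Ketoconazole (57 uM) defined 100% inhibition.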

A number with no mark means an inactive call. Inconclusive results are not listed. Activity calls are given as the source filed them. Unless noted, calls come from the whole dose curve; as a rule, active = well fitted curve in either direction with a large enough effect (not every such curve was filed as active); inconclusive = small, poorly fitted or top-dose-only effect, or another doubt; inactive = flat fitted curve, though single readings scatter.

Chain of Cytochrome P450 1A2 (Homo sapiens) (P05177 whole entry, looked up): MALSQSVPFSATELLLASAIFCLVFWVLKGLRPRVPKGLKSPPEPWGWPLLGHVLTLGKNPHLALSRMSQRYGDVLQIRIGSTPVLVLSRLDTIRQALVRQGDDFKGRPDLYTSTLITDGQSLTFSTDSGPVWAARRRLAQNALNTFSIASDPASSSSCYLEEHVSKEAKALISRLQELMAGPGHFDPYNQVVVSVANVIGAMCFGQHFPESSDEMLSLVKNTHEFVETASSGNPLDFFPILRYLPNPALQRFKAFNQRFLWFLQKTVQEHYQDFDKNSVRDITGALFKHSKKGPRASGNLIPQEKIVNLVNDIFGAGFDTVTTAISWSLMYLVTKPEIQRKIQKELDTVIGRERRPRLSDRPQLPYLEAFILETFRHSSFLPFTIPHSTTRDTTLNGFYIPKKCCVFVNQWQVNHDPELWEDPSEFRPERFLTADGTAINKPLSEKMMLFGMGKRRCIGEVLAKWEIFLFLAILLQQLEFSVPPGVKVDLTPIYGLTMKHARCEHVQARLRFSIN
Chain of Lysosomal acid glucosylceramidase (Homo sapiens) (P04062 whole entry, looked up): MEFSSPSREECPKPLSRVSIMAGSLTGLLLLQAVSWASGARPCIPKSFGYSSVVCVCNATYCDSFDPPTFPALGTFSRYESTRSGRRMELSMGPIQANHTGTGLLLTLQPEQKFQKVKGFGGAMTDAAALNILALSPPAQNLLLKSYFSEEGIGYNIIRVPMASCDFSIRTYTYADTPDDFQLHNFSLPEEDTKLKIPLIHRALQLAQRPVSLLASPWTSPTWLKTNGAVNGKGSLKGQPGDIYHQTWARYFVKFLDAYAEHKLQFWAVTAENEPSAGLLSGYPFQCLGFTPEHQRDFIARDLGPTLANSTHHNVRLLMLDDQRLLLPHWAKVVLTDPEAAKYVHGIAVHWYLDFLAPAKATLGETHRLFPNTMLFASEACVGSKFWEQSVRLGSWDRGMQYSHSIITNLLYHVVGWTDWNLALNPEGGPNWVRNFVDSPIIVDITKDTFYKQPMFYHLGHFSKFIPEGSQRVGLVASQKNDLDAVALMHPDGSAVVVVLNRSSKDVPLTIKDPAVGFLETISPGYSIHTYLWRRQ
Chain of 3',5'-cyclic-AMP phosphodiesterase 4B (Homo sapiens) (Q07343 whole entry, looked up): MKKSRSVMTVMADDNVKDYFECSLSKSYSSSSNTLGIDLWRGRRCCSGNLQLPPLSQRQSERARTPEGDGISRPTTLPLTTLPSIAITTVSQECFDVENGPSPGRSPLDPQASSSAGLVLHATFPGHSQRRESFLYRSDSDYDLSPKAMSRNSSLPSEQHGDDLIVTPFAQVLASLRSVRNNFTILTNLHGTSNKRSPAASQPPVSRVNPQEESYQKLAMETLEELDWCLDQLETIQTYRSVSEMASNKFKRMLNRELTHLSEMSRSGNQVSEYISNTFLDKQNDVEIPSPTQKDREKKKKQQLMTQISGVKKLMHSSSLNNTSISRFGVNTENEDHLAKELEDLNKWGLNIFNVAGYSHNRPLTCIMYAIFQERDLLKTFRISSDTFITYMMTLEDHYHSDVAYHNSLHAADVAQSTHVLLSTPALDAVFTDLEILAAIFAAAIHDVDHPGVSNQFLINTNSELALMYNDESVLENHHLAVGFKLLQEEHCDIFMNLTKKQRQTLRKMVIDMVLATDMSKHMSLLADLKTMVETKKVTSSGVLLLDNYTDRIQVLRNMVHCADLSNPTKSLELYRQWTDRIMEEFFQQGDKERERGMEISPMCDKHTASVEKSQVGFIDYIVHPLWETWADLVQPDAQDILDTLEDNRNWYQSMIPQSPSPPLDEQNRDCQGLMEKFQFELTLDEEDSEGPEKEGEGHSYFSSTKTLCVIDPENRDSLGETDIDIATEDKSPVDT
Chain of Glucocorticoid receptor (Homo sapiens) (P04150 whole entry, looked up): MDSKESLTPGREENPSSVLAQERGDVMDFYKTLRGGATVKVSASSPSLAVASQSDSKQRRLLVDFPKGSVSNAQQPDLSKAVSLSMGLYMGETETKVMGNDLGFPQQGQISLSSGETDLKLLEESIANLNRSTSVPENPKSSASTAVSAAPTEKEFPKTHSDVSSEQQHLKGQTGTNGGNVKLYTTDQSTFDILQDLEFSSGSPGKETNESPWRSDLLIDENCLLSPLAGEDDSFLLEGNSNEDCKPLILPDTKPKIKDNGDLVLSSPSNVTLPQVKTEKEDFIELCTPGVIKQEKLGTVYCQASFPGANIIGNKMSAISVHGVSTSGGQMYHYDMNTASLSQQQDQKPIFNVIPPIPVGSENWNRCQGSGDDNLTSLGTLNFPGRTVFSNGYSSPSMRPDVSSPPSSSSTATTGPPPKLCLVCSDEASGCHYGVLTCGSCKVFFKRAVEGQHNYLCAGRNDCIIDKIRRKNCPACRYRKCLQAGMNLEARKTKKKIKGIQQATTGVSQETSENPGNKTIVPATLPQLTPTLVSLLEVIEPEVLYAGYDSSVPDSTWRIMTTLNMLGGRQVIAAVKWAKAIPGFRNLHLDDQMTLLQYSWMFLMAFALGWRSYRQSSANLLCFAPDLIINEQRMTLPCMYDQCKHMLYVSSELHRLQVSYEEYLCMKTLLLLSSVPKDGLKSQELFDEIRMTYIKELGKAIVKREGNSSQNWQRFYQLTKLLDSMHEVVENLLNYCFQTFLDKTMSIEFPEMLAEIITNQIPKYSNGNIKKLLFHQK
Chain of Cytochrome P450 2C19 (Homo sapiens) (P33261 whole entry, looked up): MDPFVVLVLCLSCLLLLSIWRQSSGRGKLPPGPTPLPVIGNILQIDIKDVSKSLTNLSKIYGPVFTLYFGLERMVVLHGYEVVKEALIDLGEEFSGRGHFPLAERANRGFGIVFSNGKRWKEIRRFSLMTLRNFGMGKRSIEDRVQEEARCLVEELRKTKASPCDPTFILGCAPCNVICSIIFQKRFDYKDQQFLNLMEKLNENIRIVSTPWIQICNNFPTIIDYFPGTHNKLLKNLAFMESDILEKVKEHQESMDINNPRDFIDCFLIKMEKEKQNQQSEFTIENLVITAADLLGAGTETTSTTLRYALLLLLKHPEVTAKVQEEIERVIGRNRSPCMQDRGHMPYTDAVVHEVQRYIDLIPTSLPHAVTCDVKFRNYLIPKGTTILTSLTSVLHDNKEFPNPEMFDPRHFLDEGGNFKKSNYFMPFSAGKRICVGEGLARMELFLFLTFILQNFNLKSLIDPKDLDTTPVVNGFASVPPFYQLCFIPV
Chain of Cytochrome P450 3A4 (Homo sapiens) (P08684 whole entry, looked up): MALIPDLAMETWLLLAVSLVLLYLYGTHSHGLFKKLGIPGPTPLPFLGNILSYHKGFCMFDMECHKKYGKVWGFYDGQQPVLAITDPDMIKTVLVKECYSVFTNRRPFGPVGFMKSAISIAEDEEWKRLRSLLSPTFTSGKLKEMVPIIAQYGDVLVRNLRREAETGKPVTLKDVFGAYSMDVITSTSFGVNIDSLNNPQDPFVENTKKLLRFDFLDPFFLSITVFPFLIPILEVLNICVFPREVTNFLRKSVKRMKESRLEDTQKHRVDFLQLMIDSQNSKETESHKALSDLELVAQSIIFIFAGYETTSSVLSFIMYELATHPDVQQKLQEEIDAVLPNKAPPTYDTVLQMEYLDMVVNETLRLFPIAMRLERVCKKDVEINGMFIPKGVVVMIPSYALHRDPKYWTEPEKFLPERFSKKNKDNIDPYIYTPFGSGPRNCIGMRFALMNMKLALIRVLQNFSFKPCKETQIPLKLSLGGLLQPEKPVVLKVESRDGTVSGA

With `CC(C)C(=O)C(C)(C)CCc1ccccn1`, the Potency was greater than 11.4 µM in [1], 2.51 µM (active) in assay [3], greater than 46 µM in [5] and greater than 9.22 µM in assay [6]. For the same compound, the activity change, negative = inhibition in assay [2] is 27.3%. For the same compound, the activity, negative = inhibition in assay [4] is 1.04%. For the same compound, the Potency result in [7] and in assay [8] was “inactive” each time.
Regarding `N[C@@H](Cc1cccnn1)C(=O)O`, the Potency in [1] is greater than 11.4 µM; in assay [3], 3.16 µM (active); in assay [5] it was greater than 46 µM; in assay [6], greater than 9.22 µM. Moreover, the activity change, negative = inhibition in assay [2] is 2.23%. Moreover, in [4], the activity, negative = inhibition was 2.86%. For the same compound, the Potency result in assay [7] and in [8] was “inactive” throughout.
Turning to `O=C(O)CCNc1ncnc2nc[nH]c12`, the Potency is greater than 11.4 µM in assay [1], greater than 46 µM in [5] and greater than 9.22 µM in assay [6]. Besides, in assay [2], the activity change, negative = inhibition is 8.82%. For the same compound, the Potency entry in assay [3], in assay [7] and in [8] was “inactive” throughout. For the same compound, the activity, negative = inhibition in assay [4] is -5.64%.
With `Cc1c2cc[n+](CCN3CCCCC3)cc2c(C)c2c1[nH]c1ccc(O)cc12`, the Potency in [1] is greater than 11.4 µM; in [3] it was 2.51 µM (active); in [5] it was greater than 46 µM; in [6], greater than 9.22 µM. Further, the activity change, negative = inhibition in assay [2] was 9.2%. The activity, negative = inhibition in assay [4] was 17.1%. In addition, the Potency entry in [7] and in assay [8] was “inactive” in each case.
Take `O=C(O)[C@H]1[C@H](C(=O)O)[C@H](C(=O)O)C[C@@H]1C(=O)O`: the Potency in assay [1] was greater than 11.4 µM; in [5], greater than 46 µM; in assay [6], greater than 9.22 µM. The activity change, negative = inhibition in [2] was -1.4%. Moreover, the Potency result in assay [3], in assay [7] and in [8] was “inactive” throughout. Also, the activity, negative = inhibition in assay [4] is 4.24%.
Turning to `Cn1cnc([N+](=O)[O-])c1SCC(=O)O`, the Potency in assay [1] was greater than 11.4 µM; in [5], greater than 46 µM; in [6], greater than 9.22 µM. Besides, the results for the activity change, negative = inhibition in [2] and in assay [9] were 3.98% and 3.51%, respectively. Moreover, the Potency result in [3], in assay [7], in [8] and in [10] was “inactive” in each case.
Consider `O=c1c[n+](CCCC[n+]2cc(=O)o[nH]2)[nH]o1`, for which the Potency in assay [1] is greater than 11.4 µM; in assay [5] it was greater than 46 µM; in assay [6], greater than 9.22 µM. The activity change, negative = inhibition in [2] is 4.96%; in assay [9] it was -11%. Further, the Potency entry in assay [3], in assay [7], in assay [8] and in assay [10] was “inactive” each time.
Regarding `CN(C)Cc1ccc(-c2cc3onc(-c4ccccc4)c3c(=O)n2C)cc1`, the figures for the Potency in assay [1], in assay [5] and in [6] were greater than 11.4 µM, greater than 46 µM and greater than 9.22 µM, respectively. Besides, the activity change, negative = inhibition in assay [2] was 12.1%. For the same compound, the Potency result in [3], in assay [7] and in assay [8] was “inactive” throughout. Besides, in assay [4], the activity, negative = inhibition is -3.19%.
For `COCCn1c(=O)c(-c2ccccc2)nc2cnc(Nc3ccccc3)nc21`, the Potency is greater than 11.4 µM in [1], 5.01 µM (active) in assay [3], greater than 9.22 µM in assay [5] and greater than 46 µM in assay [6]. Also, the activity change, negative = inhibition in [2] is -24.1%; in assay [9], 10.4%. The Potency entry in [7] and in [11] was “inactive” each time.

Source of the values: PubChem BioAssay (NCATS).
